Measurements reported in PMC4336329 (PLoS ONE, 2015).
Screen size: about 310,000 compounds; about 14,000 (4.5%) showed an effect of 50% or more. Effects have a minus sign here. The sample as a whole holds a higher share of strong results than the screen did.

Molecular target: human ether-à-go-go-related gene (hERG) potassium channel (human, UniProt Q12809)
Experiment: primary screen, population patch clamp on CHO cells stably expressing hERG; higher = less effect of the substance
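Further: peak tail current of the secondary pulse compared with the same well before compound.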

Chain of human ether-à-go-go-related gene (hERG) potassium channel (Q12809 whole entry, looked up): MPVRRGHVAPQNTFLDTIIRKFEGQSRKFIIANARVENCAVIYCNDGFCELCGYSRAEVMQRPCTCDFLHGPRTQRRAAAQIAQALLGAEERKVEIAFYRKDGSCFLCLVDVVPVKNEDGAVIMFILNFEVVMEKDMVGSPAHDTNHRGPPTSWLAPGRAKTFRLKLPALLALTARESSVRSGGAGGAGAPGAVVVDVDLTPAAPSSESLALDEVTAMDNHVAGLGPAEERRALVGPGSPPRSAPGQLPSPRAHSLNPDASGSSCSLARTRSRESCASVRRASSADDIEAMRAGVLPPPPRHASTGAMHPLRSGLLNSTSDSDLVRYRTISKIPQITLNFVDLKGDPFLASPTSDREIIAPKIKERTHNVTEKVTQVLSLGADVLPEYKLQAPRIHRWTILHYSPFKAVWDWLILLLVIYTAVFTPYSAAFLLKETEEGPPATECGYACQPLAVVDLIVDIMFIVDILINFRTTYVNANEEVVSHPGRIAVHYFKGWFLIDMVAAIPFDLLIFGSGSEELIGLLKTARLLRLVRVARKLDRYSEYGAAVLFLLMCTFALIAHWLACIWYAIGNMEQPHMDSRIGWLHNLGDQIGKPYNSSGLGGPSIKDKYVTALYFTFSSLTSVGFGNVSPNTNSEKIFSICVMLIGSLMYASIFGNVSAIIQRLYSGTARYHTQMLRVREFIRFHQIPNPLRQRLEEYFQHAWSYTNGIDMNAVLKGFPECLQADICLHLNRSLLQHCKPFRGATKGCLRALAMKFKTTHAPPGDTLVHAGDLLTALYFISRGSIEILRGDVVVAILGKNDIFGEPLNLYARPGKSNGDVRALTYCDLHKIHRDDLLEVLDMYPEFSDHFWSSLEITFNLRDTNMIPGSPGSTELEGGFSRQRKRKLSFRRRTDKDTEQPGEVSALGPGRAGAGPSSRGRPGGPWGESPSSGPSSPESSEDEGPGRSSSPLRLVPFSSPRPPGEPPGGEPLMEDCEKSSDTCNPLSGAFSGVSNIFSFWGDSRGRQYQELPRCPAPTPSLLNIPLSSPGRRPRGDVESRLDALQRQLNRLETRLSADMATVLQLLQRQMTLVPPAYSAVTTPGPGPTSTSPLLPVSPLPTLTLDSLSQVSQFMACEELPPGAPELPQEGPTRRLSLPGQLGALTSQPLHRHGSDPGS

| SMILES | hERG current change (%, negative = inhibition) at 10uM |
| --- | --- |
| O=C(Cn1nnc(-c2ccccc2F)n1)Nc1ccc2c(c1)OCCO2 | 11.3% |
| O=C(Cc1ccccc1F)NC1CCCN(Cc2ccc(Cl)cc2)C1 (stereo not drawn) | -33.7% |
| O=C(CCSc1nc(-c2ccco2)cc(C(F)(F)F)n1)NCc1ccccn1 | -22.5% |
| COc1ccc(C(=O)OCC(=O)Nc2c(C)cccc2C)cc1 | 17.4% |
| CCCn1c(=O)c2c(nc(Br)n2CCC)n(C)c1=O | -1.31% |
| CCOc1ccc(OCC)c(NC(=O)CN2CCN(c3cc(C)ccc3C)CC2)c1.Cl | -9.35% |
| CCn1c(SCC(=O)Nc2ccc(OC)cc2)nc2nc3c(cc2c1=O)CCCC3 | -62.6% |
| O=C(Nc1nnc(C2CC2)o1)c1ccc(S(=O)(=O)N2CCCc3ccccc32)cc1 | -19.3% |
| O=C(NCCCN1CCOCC1)c1ccc(CS(=O)(=O)c2ccc(Br)cc2)o1 | -6.32% |
| O=P(c1ccccc1)(c1ccccc1)c1nc(-c2ccccc2)oc1N1CCOCC1 | -20.5% |
| COc1ccc2c(c1OC)C(=O)OC2c1c(O)nc(SC)n(-c2ccccc2)c1=O (stereo not drawn) | -2.74% |
| COc1ccccc1Oc1nc(C)c(C(C)=O)cc1C#N | 14.8% |
| C[NH+](C)CCCN1c2ccccc2Sc2ccc(Cl)cc21.[Cl-] | -65.3% |
| COc1cccc(-c2nn(-c3ccc(F)cc3)cc2C(=O)NCC2CCCO2)c1 (stereo not drawn) | -49.7% |
| Cc1nn(Cc2ccc(Cl)cc2)c(C)c1NC(=O)CCCn1nc(C)c([N+](=O)[O-])c1C | -64.5% |
| CCOC(=O)C1(CCOc2ccccc2)CCN(CC=C(C)C)CC1 | -50.2% |
| Cc1nc2cc(NC(=O)Nc3ccc(Br)cc3)ccc2o1 | 9.81% |
| O=C(Nc1ccccc1)C1CCCN(C(=O)c2ccc(Cl)cc2)C1 (stereo not drawn) | -9.92% |
| CCOc1cccc2sc(N(CCN(C)C)C(=O)c3cc4ccccc4cc3OC)nc12.Cl | -68.1% |
| COc1ccccc1C(=O)Nc1ccnn1C1CCN(Cc2cnn(C)c2)CC1 | -55.6% |
| COC(=O)c1ccc(OC(C)C(=O)c2ccc(C)cc2)cc1 (stereo not drawn) | -21.5% |
| CN(CCOc1cccc2ccccc12)Cc1ccccc1.O=C(O)C(=O)O | 0.659% |
| NC(=O)c1cc(S(=O)(=O)N2CCN(c3cccc(Cl)c3)CC2)cs1 | 28.1% |

| SMILES | hERG current change (%, negative = inhibition) at 10uM |
| --- | --- |
| C#CCNc1c2c(nc3ncnn13)CC(C)CC2 (stereo not drawn) | -10.7% |
| Cc1cccc(C)c1OCC(=O)Nc1cccc(S(=O)(=O)N2CCCC2)c1 | 3.77% |
| C=CCn1c(O)c(N=NC(=O)c2cccnc2)c2cc(Br)ccc21 | -16.1% |
| Cc1cccc(OCC(=O)N2CCN(C(=O)CCC3CCCC3)CC2)c1 | -37.3% |
| O=C1NC2=C(CCc3ccccc32)C(c2ccc(Br)cc2)N1 (stereo not drawn) | -56.3% |
| O=C(NC1CCCC1)c1cc2nc(-c3ccccc3)cc(-c3ccccc3)n2n1 | -23.3% |
| O=C(CN1CCC(C(=O)c2ccc(F)cc2)CC1)Nc1ccccc1Cl | -20.5% |
| COc1ccc(S(=O)(=O)N2CCCCC2)cc1NC(=O)CN(Cc1ccco1)Cc1ccco1 | -23.7% |
| COC(=O)c1ccc(NC(=O)C[n+]2ccccc2)cc1.[Cl-] | 11.9% |
| O=C(NCc1ccccc1CN1CCCC1)c1cccc(S(=O)(=O)N2CCOCC2)c1 | -44.5% |
| COc1cc(CN2CCC(N3CCC(C(=O)N4CCCC4)CC3)CC2)cc2c1OCO2 | -17.6% |
| CCCCn1c(N)c(N(CCC(C)C)C(=O)C2=NN(c3cc(C)ccc3C)C(=O)CC2)c(=O)[nH]c1=O | -1.89% |
| CCc1ccc(N2CC(O)(c3cccs3)[N+]3=C2SCCC3)cc1.[Br-] (stereo not drawn) | -70% |
| COc1ccc(OCCCCn2c(CO)nc3ccccc32)cc1 | -24.5% |
| Cc1nc2sc(C(c3ccccc3)N3CCN(C(=O)c4ccco4)CC3)c(O)n2n1 (stereo not drawn) | 8.97% |
| CC(C)CN(C(=O)CCC(=O)OCc1ccc(Cl)cc1Cl)c1c(N)n(CC(C)C)c(=O)[nH]c1=O | -47.3% |
| Cc1ccccc1S(=O)(=O)Cc1ccc(C(=O)NC2CCCCC2)o1 | -1.84% |
| O=S(CC1CC1(Cl)Cl)CC1CC1(Cl)Cl (stereo not drawn) | 3.18% |
| Cc1ccc(-n2cc(CNC(C)Cn3cncn3)c(-c3ccc(F)cc3)n2)cc1 (stereo not drawn) | -60.7% |
| CCSc1nnc(SCC(=O)N2CCN(C(=O)c3ccco3)CC2)s1 | -33.4% |
| Cc1ccccc1C(=O)NCC(=O)NCC1(N2CCOCC2)CCCCC1 | -25.7% |
| Cc1ccc(-c2cnc(NC(=O)CCC(=O)N3CCCCC3)n2C)cc1 | -6.45% |
